Hits are enriched below; roughly 2.4% of the tested compounds scored in any of these assays.
D2 ag-1: agonists of human D2 dopamine receptor (beta-arrestin); actives 0.084% (n = 360,000); activation, % (concentration not given with the values); P14416; DiscoveRx PathHunter D2 beta-arrestin, luminescence, 90 min; 100% = 57 uM dopamine signal; in the data active = activation above about 40%
Target sequence (P14416 whole entry, looked up): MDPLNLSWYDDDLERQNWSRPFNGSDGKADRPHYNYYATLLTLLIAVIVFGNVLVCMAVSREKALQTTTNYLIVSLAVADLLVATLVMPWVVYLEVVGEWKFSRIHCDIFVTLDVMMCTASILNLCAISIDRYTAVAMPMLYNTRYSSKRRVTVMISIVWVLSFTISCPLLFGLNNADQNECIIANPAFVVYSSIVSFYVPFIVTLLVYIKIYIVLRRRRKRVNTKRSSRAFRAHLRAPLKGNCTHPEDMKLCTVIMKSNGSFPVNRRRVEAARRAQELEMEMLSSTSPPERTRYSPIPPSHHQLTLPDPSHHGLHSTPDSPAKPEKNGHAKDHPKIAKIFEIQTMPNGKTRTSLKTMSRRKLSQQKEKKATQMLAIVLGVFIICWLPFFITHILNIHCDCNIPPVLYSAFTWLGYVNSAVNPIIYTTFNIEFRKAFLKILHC
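DiscoveRx PathHunter D2 beta-arrestin cells (2,100/well) attached overnight, then compound-stimulated 90 min at 37 C in HBSS/10 mM HEPES/0.1% Tween-20 buffer; beta-galactosidase complementation read by luminescence after 1 h at ambient temperature. Dopamine 57 uM final (EC100) as control.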
D2 PAM-1: positively modulates the human D2 dopamine receptor allosterically. P14416. HEK293 T-REx D2, calcium flux, EC20 dopamine potentiation. potentiation, % at 10 µM. actives 0.34% (n = 340,000). AID 485347;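 active = potentiation over 3 SD above the plate norm, cut at about 30% in these data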; also: 0% is about no effect
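Tetracycline-induced Hek293 Trex D2 cells, force-coupled to calcium, loaded with no-wash calcium dye. Compound added with 180 s kinetic read for agonism, then EC20 dopamine and a further 180 s read for potentiation.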
D2 antag: antagonists of human D2 dopamine receptor. P14416. HEK293 TREx D2 cells, calcium flux, dopamine EC80. inhibition, % at 10 µM. actives 2% (n = 340,000). AID 485344; in the data active = inhibition above about 30%; inactive = below that, where a call was filed; also: 0% is about no effect
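Measurement of antagonist activity uses fluorescent calcium dye in inducible HEK293 T-REx D2 cells: 10 s baseline, compound addition with 180 s read, EC80 dopamine addition with a further 180 s read.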
D2 ag-2: agonists of human D2 dopamine receptor; activation, % at 2 µM; actives 0.53% (n = 340,000); P14416; AID 485358; HEK293 T-REx D2 cells, calcium flux agonist mode;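 active = activation over 3 SD above normal in the single-dose calcium agonist read, cut at about 30% in these data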; also: 0% is about no effect
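Calcium-flux readout, 1 cycle/sec over 180 s following compound pin transfer, in inducible HEK293 Trex D2 cells (force-coupled); dopamine controls included. Positive calcium responses during this window marked compounds as potential agonists.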
D2 PAM-2: positive allosteric modulators of human D2 dopamine receptor; DiscoveRx D2 beta-arrestin cells, luminescence, 90 min; 100% = 57 uM dopamine signal; potentiation, % (concentration not given with the values); actives 0.23% (n = 360,000); AID 624464; in the data active = potentiation above about 50%
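PathHunter D2 cells, attached overnight at 37 deg C, received compound in DMSO plus dopamine at EC20 (50 nM final) for 90 min at 37 deg C. Beta-arrestin recruitment was read as luminescence after 1 h with detection reagent at ambient temperature.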
* = called active by the depositor; u = inconclusive; x = no result given.

SMILES	D2 ag-1	D2 PAM-1	D2 antag	D2 ag-2	D2 PAM-2
c1cc(CNc2ccc3c(c2)OCCO3)ccn1	-0.3	31.1*	-6.7	1.8	14.9
CN1CCN(C2=Nc3cc(F)ccc3Cc3ccccc32)CC1	x	-26.2	32.9*	1.0	x
Cc1cccn2c(=O)c3cc(C#N)c(=O)n(-c4nnc(SCc5ccc(Cl)cc5)s4)c3nc12	x	0.1	x	0.9	x
CCN(C(=O)CCNC(=O)Cn1cnc2ccccc2c1=O)c1cc(OC)ccc1OC	x	-6.8	x	-1.0	x
Cc1ccc(Cn2c(SCc3ccc(C(=O)N4CCCCCC4)cc3)nc3ccncc32)cc1	x	1.4	x	x	x
CCOC(=O)N1CCC(NC(=O)c2ccccc2C(=O)O)CC1	-1.4	-1.1	-5.9	0.4	0.3
CC[C@]12CCCN3CCc4c(n(c5ccccc45)[C@](O)(C(=O)OC)C1)[C@@H]32	-4.0	13.6	-10.9	0.7	12.7
CCC1ON(C(C)C)C2c3nc4ccccc4n3CC12 (stereo not given)	-1.3	6.8	32.2*	0.2	-5.0
CCn1nnnc1-c1ccc(OC)c(S(=O)(=O)Nc2ccc(OC)cc2)c1	1.0	-4.2	36.5*	-0.1	7.0
COc1ccccc1N1CCN(CC(O)c2ccc3cc[nH]c3c2)CC1 (stereo not given)	2.3	-26.9	59.6*	36.9*	-7.8
CCc1cc2c(cc3c(=O)n(CC(=O)NCCCN4CCCCCC4)nc(CC)n32)s1	-6.4	-20.6	32.6*	-0.6	-0.9
CC(C)Oc1ccc(C(=O)NC2CCN(Cc3ccccc3)CC2)cc1	-3.2	-22.8	-11.8	-0.5	-26.3
O=C(Nc1ccccc1)c1nc[nH]c1C(=O)N1CCc2ccccc2C1	2.0	-26.6	10.2	-0.5	-18.3
O=C(CN(CC1CCCO1)C(=O)CNS(=O)(=O)c1ccc(F)cc1)NCc1ccc(F)cc1 (stereo not given)	-1.5	5.3	36.6*	0.3	-3.2
O=C(NCc1ccc(Cl)cc1)C1CCCN(c2nc3ccccc3n3cccc23)C1 (stereo not given)	x	13.3	x	-0.7	x
COc1ccc(C)cc1S(=O)(=O)Nc1ccc(F)c(Cl)c1	-2.6	-1.0	32.0*	0.2	28.3
CC(C)(CO)N=C1NS(=O)(=O)c2cc([N+](=O)[O-])ccc21	u	0.2	15.2	0.1	90.3*
Cc1ccc(CC2C(=O)N(CC(=O)O)C(=O)C2C)cc1 (stereo not given)	-1.6	-8.4	30.9*	-0.3	-4.9
Cc1ccc(C)c(NC(=O)C2CCN(c3nn4c(=O)cc(C)nc4s3)CC2)c1	x	10.1	x	-0.7	x
CC1CC1c1ccc(/C=C(\C#N)C(=O)Nc2ccccc2Cl)o1 (stereo not given)	1.7	x	x	x	-8.2
CCOC(=O)CNC(=O)CSc1nnc(-c2ccco2)n1Cc1ccco1	1.0	-0.1	2.9	-0.5	-6.5
O=C(O)CCCC(=O)Nc1nc2n(n1)C(c1ccc(F)cc1)CC(c1ccc(Cl)cc1)N2 (stereo not given)	-2.5	-8.1	32.3*	-0.8	-9.1
Cc1cc(C)c2c(c1)[C@@H]1C=CC[C@@H]1[C@H](c1ccc(S(=O)(=O)N3CCOCC3)cc1)N2	-1.6	2.0	35.0*	-0.2	-4.6
CCc1ccc(OCc2n[nH]c(=S)n2C(C)CCCC(C)C)cc1 (stereo not given)	13.5	3.4	47.5*	1.5	0.1
O=C(COC(=O)CNS(=O)(=O)c1ccc2ccccc2c1)Nc1ccccc1Sc1ccccc1	1.6	-21.6	16.7	34.5*	4.1
SMILES	D2 ag-1	D2 PAM-1	D2 antag	D2 ag-2	D2 PAM-2
CC1CCC(C(C)C)C(OC(=O)COC(=O)c2cc(O)ccc2N)C1 (stereo not given)	u	0.4	4.9	-1.3	92.8*
CC(C)Oc1ccc(CNC(=O)c2ccc3c(c2)nc2n3CCCCC2)cc1	x	x	x	-0.6	x
CCOC(=O)CSc1nc2ccc(NC(=O)COc3ccccc3C)cc2s1	x	6.0	x	-0.5	x
CCOC(=O)CSc1nc2c(sc(=S)n2-c2ccc(OCC)cc2)c(=O)[nH]1	7.2	-2.2	17.6	-0.6	6.2
CCOc1cc(C2C(C(=O)OC)=C(C)N=C3SC(C)C(=O)N32)ccc1OC(C)=O (stereo not given)	-3.0	4.4	-1.5	-0.3	-14.5
CCC12CN3CC(C)(CN(C1)C3c1c(C)[nH]c3ccccc13)C2=O (stereo not given)	x	11.9	x	1.3	x
COc1ccc(C)cc1NC(=O)CCCN1C(=O)C(c2ccccc2)Oc2cccnc21 (stereo not given)	-2.0	4.9	37.9*	-0.9	-35.7
COc1ccc(Br)cc1CNC(=O)c1ccc(-n2c(C)cc3c2CCC(C)C3)cc1 (stereo not given)	x	3.6	x	0.7	x

Assay outcomes as filed in PubChem BioAssay.
